According to PubChem BioAssay:
Activity calls are given as the source filed them.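 How the source made its calls, unless noted: active means fluorescence slope higher than the sample average by over 3 SD (cut at about -0.22 in these data, passing the limit was not always enough); inactive means the rest.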

Assays:
[1] = inhibitors of TNFa-induced NFkB p65 translocation, primary screen, imaging, HUVEC, MLSMR starter and 10KST1 sets (AID 438;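 active means inhibition above 20% together with a positive visual image hit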;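 further: compound added about 3h40 before a 20 min TNFalpha stimulation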;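 on inhibition: signal is the nuclear over cytoplasmic p65 intensity ratio per well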); conditions: HUVEC TNFa-induced p65 nuclear translocation; cell count: measured here: nuclei count (cytotoxicity indicator), at 2.08 µM; inhibition: at 2 µM, stronger effect = higher value, 0% TNFa-plus-vehicle, 100% no-TNFa wells
[2] = reduction of polyQ htt aggregates in cells – imaging, exon1htt(103Q)mCFP cells, high-content imaging, primary screen (AID 483;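 active means visual image review flags a hit and inhibition of aggregation exceeds 20%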;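 further: compound exposure lasted 3 days before fixation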;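 on nuclei count: percent of the per-plate median nuclei count of sample wells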); conditions: exon1htt(103Q)mCFP cell line, aggregate imaging, at 2 µM; inhibition of aggregation: stronger effect = higher value; nuclei count: measured here: cell count, toxicity
[3] = endothelial E-selectin expression blockers – imaging, HUVEC, immunofluorescence, MLSMR starter and 10KST1 sets, primary screen (AID 487;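 active means visually confirmed hit in the image check and inhibition above 20%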;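 on inhibition: signal is fraction of cell area covered by stained E-selectin grains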;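 on nuclei count: 100% = median nuclei count of all wells on the same plate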); conditions: HUVEC TNFalpha-induced E-selectin immunofluorescence imaging, at 2 µM; inhibition: stronger effect = higher value; nuclei count: measured here: cell number, toxicity
[4] = target: Voltage-gated potassium channel subunit beta-2 (Rattus norvegicus) (UniProt P62483); assay: inhibitors of rat Kvbeta2 reductase activity – biochemical, NADPH fluorescence, primary screen (AID 622); conditions: recombinant KvBeta, 4-cyanobenzaldehyde reduction, at 10 µM, stronger effect = higher value;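 further: slope of raw intensity against log time taken from 70 to 1610 s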
Voltage-gated potassium channel subunit beta-2 (Rattus norvegicus), sequence (P62483 whole entry, looked up): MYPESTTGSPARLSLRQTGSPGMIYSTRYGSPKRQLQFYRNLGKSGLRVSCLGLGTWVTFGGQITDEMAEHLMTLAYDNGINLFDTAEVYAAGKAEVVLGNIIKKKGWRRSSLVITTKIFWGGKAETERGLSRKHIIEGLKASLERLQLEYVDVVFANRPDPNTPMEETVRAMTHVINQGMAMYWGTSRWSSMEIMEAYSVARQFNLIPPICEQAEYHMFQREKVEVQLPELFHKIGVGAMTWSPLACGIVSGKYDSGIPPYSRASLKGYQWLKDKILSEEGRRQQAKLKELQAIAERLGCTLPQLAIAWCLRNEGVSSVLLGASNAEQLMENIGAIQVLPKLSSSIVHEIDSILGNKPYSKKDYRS

[5] = target: Voltage-gated potassium channel subunit beta-2 (Rattus norvegicus) (UniProt P62483); assay: enhancers of rat Kvbeta2 NADPH turnover – biochemical, NADPH fluorescence, primary screen (AID 623;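 active means NADPH fluorescence slope more negative than the mean of all samples by about 3 SD, 99.7% confidence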;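 further: fluorescence intensity change per second fitted from 20 to 320 s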); conditions: Recombinant KvBeta, NADPH fluorescence decrease slope, 10 min; at 10 µM; stronger effect = lower value
[6] = target: Alpha-2C adrenergic receptor (Homo sapiens) (UniProt P18825); assay: compounds altering alpha2C-coupled GIRK flux – cell-based, HEK293 alpha2C/GIRK1/2, thallium flux, primary screen (AID 624;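 active means fluorescence slope after compound addition differing from the mean of all screened samples at 99.7% confidence, in either direction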;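 further: slope of fluorescence ratio to pre-addition baseline per second over 15 to 24 s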); conditions: thallium flux BTC fluorescence, at 10 µM, actives lie on both sides
Alpha-2C adrenergic receptor (Homo sapiens), sequence (P18825 whole entry, looked up): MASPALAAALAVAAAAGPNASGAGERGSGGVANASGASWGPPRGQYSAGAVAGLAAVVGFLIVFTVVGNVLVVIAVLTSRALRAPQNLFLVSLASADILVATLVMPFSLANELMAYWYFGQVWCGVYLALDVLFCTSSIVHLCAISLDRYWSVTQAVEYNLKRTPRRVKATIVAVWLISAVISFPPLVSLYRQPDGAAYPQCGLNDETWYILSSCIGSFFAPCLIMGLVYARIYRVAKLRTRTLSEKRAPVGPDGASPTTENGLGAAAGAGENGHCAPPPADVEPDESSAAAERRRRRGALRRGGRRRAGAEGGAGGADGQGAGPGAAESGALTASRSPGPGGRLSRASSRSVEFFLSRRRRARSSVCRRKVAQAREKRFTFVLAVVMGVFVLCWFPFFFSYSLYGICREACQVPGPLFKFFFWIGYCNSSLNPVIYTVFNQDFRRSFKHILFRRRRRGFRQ

[7] = blockers of RIG-like receptor reporter activation – cell-based, Sendai virus stimulus, luciferase, 10K MLSCN set, TLR/RLR signaling modifier project, primary screen (AID 602276;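 active means inhibition at or above 50% at 10 µM; inactive means inhibition below 50%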;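 further: firefly luciferase from ISG56 promoter only with Renilla not read in this screen; 0% = Sendai virus plus DMSO and 100% = medium plus DMSO without virus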); conditions: HEK293 RL24 IRF3 luciferase reporter, at 10 µM, stronger effect = higher value
[8] = TLR3 IRF3 reporter activation blockers – cell-based, poly I:C stimulus, luciferase, 10K MLSCN set, primary screen (AID 602277;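 active means inhibition of the reporter signal at or above 50%; inactive means inhibition below 50%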); conditions: HEK293-TLR3 RL24 IRF3 luciferase reporter, at 10 µM, stronger effect = higher value

Structure (SMILES) | cell count [1] | inhibition [1] | inhibition of aggregation [2] | nuclei count [2] | inhibition [3] | nuclei count [3] | fluorescence slope [4] | NADPH fluorescence slope [5] | slope [6] | inhibition [7] | inhibition [8]
COc1ccccc1OCC(=O)N1CCNC1=O | 652 | 2.2% (inactive) | -1.9% (inactive) | 101% | -78.6% (inactive) | 104% | -0.548 (inactive) | -4.2e-06 (inactive) | 0.00602 (inactive) | 0.107% (inactive) | 20.1% (inactive)
O=C(CN1CCCCCC1)OCCN=C1NS(=O)(=O)c2ccccc21 | 384 | -1.9% (inactive) | -3.1% (inactive) | 62.4% | -187% (inactive) | 133% | -0.599 (inactive) | -6.1e-06 (inactive) | 0.00669 (inactive) | 9.82% (inactive) | 8.03% (inactive)
Cc1nnc(SCC(=O)N2c3ccccc3CC2C)s1 (centres undefined) | 528 | -31.1% (inactive) | 5.8% (inactive) | 55.7% | -46.9% (inactive) | 136% | -0.521 (inactive) | -5.2e-05 (inactive) | 0.00417 (inactive) | 4.91% (inactive) | -5.96% (inactive)
Cc1cccc(C(OC(=O)c2ccco2)C(=O)NCc2ccccc2)n1 (centres undefined) | 724 | -15.3% (inactive) | -7.2% (inactive) | 104% | -79.6% (inactive) | 106% | -0.478 (inactive) | -1.3e-05 (inactive) | 0.00475 (inactive) | -5.03% (inactive) | 21.1% (inactive)
Cc1c(NC(=O)CSc2nnc3sc4ccccc4n23)c(=O)n(-c2ccccc2)n1C | 655 | 1% (inactive) | 16.2% (inactive) | 98.3% | -24.3% (inactive) | 101% | -0.555 (inactive) | 6.7e-05 (inactive) | 0.00649 (inactive) | 19.4% (inactive) | 24.6% (inactive)
CCOc1ccc(NC(=O)CSc2nnc(Cc3cccn3C)n2-c2ccc(OC)cc2)cc1 | 366 | -0.3% (inactive) | 0.9% (inactive) | 98% | -103% (inactive) | 117% | -0.489 (inactive) | 1.6e-05 (inactive) | 0.0062 (inactive) | -4.09% (inactive) | -3.93% (inactive)
CC(C)C1N=C2c3ccccc3N=C(SCc3cc(=O)n4ccccc4n3)N2C1=O (centres undefined) | 646 | -10.9% (inactive) | 4.4% (inactive) | 58.8% | -35.3% (inactive) | 90% | -0.451 (inactive) | 2.2e-05 (inactive) | 0.00398 (inactive) | 6.75% (inactive) | -22.1% (inactive)
COc1ccc(-n2c(SCC(=O)c3c(N)n(C)c(=O)n(C)c3=O)nc3ccccc32)cc1 | 735 | 1.4% (inactive) | 10.2% (inactive) | 110% | -35.8% (inactive) | 106% | -0.581 (inactive) | -4.1e-05 (inactive) | 0.00517 (inactive) | 10.6% (inactive) | 14.8% (inactive)
CCCCCc1c(O)nc(SCC(=O)NCC2CCCO2)[nH]c1=O (centres undefined) | 579 | 7.7% (inactive) | -2.5% (inactive) | 108% | -51.3% (inactive) | 111% | -0.417 (inactive) | 3.1e-05 (inactive) | 0.00681 (inactive) | 3.21% (inactive) | 1.9% (inactive)
Cc1ccc(-c2nc3cnccn3c2Nc2ccc3c(c2)OCO3)o1 | 913 | 2.3% (inactive) | 2.9% (inactive) | 130% | -109% (inactive) | 114% | -0.483 (inactive) | -6.6e-05 (inactive) | 0.00517 (inactive) | 5.62% (inactive) | 34.7% (inactive)
Cc1ccc(C(=O)N2CCN(C(=O)c3ccc(C)c(C)c3)C(C)C2)cc1C (centres undefined) | 409 | -0.7% (inactive) | -2.3% (inactive) | 94.3% | -179% (inactive) | 200% | -0.264 (inactive) | -5.3e-05 (inactive) | 0.00164 (inactive) | 4.92% (inactive) | 22.7% (inactive)
O=C(C1CCCN(S(=O)(=O)c2cccs2)C1)N1CCc2ccccc2C1 (centres undefined) | 668 | -3.6% (inactive) | -29.8% (inactive) | 119% | -53.2% (inactive) | 109% | -0.586 (inactive) | -5.1e-05 (inactive) | 0.0027 (inactive) | 13.1% (inactive) | 14.2% (inactive)
CCCCn1nnc(NC(=O)Cc2ccc(Cl)cc2)n1 | 618 | 7.7% (inactive) | 23.9% (inactive) | 91.6% | -66% (inactive) | 106% | -0.44 (inactive) | -6.8e-05 (inactive) | 0.00393 (inactive) | 1.51% (inactive) | 19.5% (inactive)
O=C(NCC1CCCO1)C1CCCN(S(=O)(=O)c2cccc3nsnc23)C1 (centres undefined) | 801 | -1.6% (inactive) | 30.3% (inactive) | 122% | -30.2% (inactive) | 114% | -0.434 (inactive) | 6e-05 (inactive) | 0.00536 (inactive) | 0.526% (inactive) | -1.36% (inactive)
CCN(CC)C(=O)CSc1nnc([C@@H](N)Cc2ccccc2)o1 | 673 | 1.7% (inactive) | -2.7% (inactive) | 84.3% | -0.8% (inactive) | 96% | -0.499 (inactive) | 1.4e-05 (inactive) | 0.00547 (inactive) | 15.4% (inactive) | 22% (inactive)
Cc1nc(SCCC(=O)O)c2ccccc2n1 | 310 | -2.5% (inactive) | 9.6% (inactive) | 112% | 40.9% (inactive) | 105% | -0.261 (inactive) | -2.6e-06 (inactive) | 0.00515 (inactive) | 11.6% (inactive) | 18.5% (inactive)
CCOC(=O)c1cnn(-c2cc(C)nc3c(-c4ccccc4)c(C)nn23)c1N | 645 | -7.8% (inactive) | 7.9% (inactive) | 124% | -27.2% (inactive) | 120% | -0.625 (inactive) | -3.2e-05 (inactive) | 0.00566 (inactive) | 14.6% (inactive) | 17.2% (inactive)
CC(NS(=O)(=O)c1ccc(F)cc1)C(c1cccs1)N1CCN(C)CC1 (centres undefined) | 390 | -3.7% (inactive) | -11.1% (inactive) | 104% | -0.8% (inactive) | 105% | -0.38 (inactive) | -5.1e-05 (inactive) | 0.00473 (inactive) | 0.176% (inactive) | 33% (inactive)
COC(=O)COc1cccc(NC(=O)COc2ccccc2)c1 | 349 | -2.7% (inactive) | -0.4% (inactive) | 115% | -94.8% (inactive) | 104% | -0.336 (inactive) | 3.4e-07 (inactive) | 0.00642 (inactive) | 1.13% (inactive) | 20.7% (inactive)
